Binding signal data for 1 sequence are collected here from article PMC7862700, “An all-to-all approach to the identification of sequence-specific readers for epigenetic DNA modifications on cytosine”.

What all share (assay): DAPPL (digital affinity profiling via proximity ligation, sequencing); 10 mM Tris-HCl pH 7.5, 50 mM NaCl, 1 mM DTT, 4% glycerol, room temperature, 30 min; GST-TFs on glutathione beads, 16-mer random dsDNA library, 0.1% formaldehyde crosslink after washing; high values mean tight binding
The target of experiment [1] is T1, FLI1 (Homo sapiens, UniProt Q01543 1-452).
T1 sequence: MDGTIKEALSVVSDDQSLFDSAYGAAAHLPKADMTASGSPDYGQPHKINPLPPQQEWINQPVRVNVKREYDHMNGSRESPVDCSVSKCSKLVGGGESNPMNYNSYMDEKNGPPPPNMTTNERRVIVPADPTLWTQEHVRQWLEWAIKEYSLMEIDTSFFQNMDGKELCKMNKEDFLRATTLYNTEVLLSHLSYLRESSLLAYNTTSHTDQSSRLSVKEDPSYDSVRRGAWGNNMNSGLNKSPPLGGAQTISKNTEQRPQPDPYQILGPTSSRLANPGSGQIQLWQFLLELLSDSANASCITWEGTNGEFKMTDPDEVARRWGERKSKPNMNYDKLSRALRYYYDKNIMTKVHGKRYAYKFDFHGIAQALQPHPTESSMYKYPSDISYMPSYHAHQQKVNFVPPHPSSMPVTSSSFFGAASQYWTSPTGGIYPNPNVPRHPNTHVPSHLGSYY
As to conditions: protein: recombinant; tags: N-terminal GST; dsDNA, one strand shown. In outline:
(§1)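 Each value of binding signal is a hexamer's read frequency for a factor divided by the same hexamer's frequency in the tag-only sample. Barcoded, bead-captured GST fusions of human transcription factors made in yeast were pooled with that sample and incubated with 200 nmole of a random double-stranded 16-mer DNA library in Tris/NaCl/DTT/glycerol buffer at room temperature for 30 min. Washing, 0.1% formaldehyde crosslinking, proximity ligation, PCR and Illumina NextSeq500 sequencing followed.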

For experiment [2], the target named is T2, ELK1 (Homo sapiens, UniProt P19419 1-428).
T2 sequence: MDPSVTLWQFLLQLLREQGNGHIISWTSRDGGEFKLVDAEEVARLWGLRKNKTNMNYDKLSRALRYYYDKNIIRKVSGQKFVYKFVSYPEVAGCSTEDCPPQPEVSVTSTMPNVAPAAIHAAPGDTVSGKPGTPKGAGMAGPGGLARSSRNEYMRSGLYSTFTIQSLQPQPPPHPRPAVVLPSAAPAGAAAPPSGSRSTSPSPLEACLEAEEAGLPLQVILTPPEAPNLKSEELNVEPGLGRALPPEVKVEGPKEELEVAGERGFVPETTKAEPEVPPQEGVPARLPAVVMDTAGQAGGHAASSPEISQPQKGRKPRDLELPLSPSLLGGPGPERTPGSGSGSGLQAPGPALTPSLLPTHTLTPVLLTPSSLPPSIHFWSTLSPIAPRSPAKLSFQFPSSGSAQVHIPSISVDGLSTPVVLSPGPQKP
As to conditions: protein: recombinant; tags: N-terminal GST; dsDNA, one strand shown. In outline:
as §1

In experiment [3] the target is T3, GABPA (Homo sapiens, UniProt Q06546 1-454).
T3 sequence: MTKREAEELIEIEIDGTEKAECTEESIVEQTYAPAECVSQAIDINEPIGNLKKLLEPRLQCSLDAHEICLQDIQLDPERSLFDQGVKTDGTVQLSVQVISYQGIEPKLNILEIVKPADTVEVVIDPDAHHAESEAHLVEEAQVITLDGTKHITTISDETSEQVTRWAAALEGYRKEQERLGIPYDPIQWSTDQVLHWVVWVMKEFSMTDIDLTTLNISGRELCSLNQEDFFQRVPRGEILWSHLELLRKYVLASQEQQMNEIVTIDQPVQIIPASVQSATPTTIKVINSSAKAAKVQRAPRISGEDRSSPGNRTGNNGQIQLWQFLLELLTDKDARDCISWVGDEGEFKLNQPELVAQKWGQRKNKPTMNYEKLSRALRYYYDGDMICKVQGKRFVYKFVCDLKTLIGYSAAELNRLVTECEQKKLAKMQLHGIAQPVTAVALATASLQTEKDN
As to conditions: protein: recombinant; tags: N-terminal GST; dsDNA, one strand shown. In outline: as §1

For experiment [4], the target named is T4, ERG (Homo sapiens, UniProt P11308 1-479).
T4 sequence: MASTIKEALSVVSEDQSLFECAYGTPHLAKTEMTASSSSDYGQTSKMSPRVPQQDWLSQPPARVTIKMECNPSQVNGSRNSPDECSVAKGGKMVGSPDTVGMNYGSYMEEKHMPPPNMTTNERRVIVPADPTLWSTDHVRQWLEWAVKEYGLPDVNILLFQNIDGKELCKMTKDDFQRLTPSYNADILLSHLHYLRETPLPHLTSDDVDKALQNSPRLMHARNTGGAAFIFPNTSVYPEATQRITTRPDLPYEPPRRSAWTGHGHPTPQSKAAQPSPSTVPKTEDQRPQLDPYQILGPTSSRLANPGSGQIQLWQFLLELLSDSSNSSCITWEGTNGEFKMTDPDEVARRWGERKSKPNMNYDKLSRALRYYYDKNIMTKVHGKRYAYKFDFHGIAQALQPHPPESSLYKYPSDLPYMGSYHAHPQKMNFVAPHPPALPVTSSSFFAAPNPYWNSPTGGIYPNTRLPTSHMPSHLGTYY
To be noted: protein: recombinant; tags: N-terminal GST; dsDNA, one strand shown. In outline: as §1

The target in experiment [5] is ELF1 (Homo sapiens, UniProt P32519 1-619). As to conditions: protein: recombinant; tags: N-terminal GST; dsDNA, one strand shown. In outline: as §1
ELF1, sequence (P32519 whole entry): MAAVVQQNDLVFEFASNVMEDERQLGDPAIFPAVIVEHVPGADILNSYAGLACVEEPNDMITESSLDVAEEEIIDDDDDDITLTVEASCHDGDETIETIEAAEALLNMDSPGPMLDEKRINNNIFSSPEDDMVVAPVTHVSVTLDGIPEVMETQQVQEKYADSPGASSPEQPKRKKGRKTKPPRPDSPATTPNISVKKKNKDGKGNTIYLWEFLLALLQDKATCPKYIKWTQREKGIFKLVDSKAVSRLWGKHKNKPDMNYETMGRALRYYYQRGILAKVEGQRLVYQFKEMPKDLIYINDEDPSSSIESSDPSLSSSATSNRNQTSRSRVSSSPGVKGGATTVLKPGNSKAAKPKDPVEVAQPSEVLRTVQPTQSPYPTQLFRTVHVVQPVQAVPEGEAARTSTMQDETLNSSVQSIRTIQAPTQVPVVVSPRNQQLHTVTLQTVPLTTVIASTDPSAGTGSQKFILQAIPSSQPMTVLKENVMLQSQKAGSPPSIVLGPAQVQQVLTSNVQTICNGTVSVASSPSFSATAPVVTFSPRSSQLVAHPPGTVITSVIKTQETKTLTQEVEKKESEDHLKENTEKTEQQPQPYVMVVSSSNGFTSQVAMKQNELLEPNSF
Experiment [6] concerns the target T5, EHF (Homo sapiens, UniProt Q9NZC4 1-300).
T5 sequence: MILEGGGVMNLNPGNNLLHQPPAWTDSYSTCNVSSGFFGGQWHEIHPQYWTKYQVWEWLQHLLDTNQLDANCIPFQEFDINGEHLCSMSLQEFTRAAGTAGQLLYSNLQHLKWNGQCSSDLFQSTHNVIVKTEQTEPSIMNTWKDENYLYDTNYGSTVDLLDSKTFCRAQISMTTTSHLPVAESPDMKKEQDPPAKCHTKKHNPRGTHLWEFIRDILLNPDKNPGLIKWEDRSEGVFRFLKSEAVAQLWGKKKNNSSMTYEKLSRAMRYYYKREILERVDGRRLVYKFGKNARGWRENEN
To be noted: protein: recombinant; tags: N-terminal GST; dsDNA, one strand shown. In outline:
as §1

The target in experiment [7] is SPI1 (Homo sapiens, UniProt P17947 1-270). As to conditions: protein: recombinant; tags: N-terminal GST; dsDNA, one strand shown. In outline: as §1
For experiment [8], the target named is SPIB (Homo sapiens, UniProt Q01892 1-262). To be noted: protein: recombinant; tags: N-terminal GST; dsDNA, one strand shown. In outline: as §1
SPIB, sequence (Q01892 whole entry): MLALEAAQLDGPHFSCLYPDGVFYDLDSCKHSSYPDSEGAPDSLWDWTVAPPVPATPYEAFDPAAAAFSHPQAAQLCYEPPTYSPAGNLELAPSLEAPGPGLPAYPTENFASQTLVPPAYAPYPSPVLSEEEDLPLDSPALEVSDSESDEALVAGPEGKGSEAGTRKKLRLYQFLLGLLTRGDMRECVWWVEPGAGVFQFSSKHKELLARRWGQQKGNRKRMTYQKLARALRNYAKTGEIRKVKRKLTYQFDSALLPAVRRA
Experiment [9] has as its target T6, ELK3 (Homo sapiens, UniProt P41970 1-407).
T6 sequence: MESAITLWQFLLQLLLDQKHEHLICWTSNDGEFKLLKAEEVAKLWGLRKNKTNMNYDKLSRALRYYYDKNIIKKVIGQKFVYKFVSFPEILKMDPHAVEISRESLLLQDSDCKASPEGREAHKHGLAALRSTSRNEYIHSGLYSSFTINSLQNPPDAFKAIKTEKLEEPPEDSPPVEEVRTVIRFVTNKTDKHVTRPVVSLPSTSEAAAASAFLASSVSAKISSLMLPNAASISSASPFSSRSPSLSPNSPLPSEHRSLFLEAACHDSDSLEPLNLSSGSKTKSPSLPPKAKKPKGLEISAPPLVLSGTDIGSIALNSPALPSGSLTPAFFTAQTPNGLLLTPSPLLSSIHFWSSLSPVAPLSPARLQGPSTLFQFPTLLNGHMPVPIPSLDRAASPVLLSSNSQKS
To be noted: protein: recombinant; tags: N-terminal GST; dsDNA, one strand shown. In outline:
as §1

Experiment [10] deals with T7, FEV (Homo sapiens, UniProt Q99581 1-238).
T7 sequence: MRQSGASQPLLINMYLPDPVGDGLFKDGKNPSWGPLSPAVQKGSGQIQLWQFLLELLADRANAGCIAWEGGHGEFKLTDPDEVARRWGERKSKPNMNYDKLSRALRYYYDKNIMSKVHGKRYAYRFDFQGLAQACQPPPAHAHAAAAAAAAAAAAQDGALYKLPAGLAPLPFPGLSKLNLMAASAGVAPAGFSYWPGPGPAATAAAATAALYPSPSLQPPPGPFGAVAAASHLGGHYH
To be noted: protein: recombinant; tags: N-terminal GST; dsDNA, one strand shown. In outline: as §1

The target of experiment [11] is ETV5 (Homo sapiens, UniProt P41161 1-510). As to conditions: protein: recombinant; tags: N-terminal GST; dsDNA, one strand shown. In outline: as §1
ETV5, sequence (P41161 whole entry): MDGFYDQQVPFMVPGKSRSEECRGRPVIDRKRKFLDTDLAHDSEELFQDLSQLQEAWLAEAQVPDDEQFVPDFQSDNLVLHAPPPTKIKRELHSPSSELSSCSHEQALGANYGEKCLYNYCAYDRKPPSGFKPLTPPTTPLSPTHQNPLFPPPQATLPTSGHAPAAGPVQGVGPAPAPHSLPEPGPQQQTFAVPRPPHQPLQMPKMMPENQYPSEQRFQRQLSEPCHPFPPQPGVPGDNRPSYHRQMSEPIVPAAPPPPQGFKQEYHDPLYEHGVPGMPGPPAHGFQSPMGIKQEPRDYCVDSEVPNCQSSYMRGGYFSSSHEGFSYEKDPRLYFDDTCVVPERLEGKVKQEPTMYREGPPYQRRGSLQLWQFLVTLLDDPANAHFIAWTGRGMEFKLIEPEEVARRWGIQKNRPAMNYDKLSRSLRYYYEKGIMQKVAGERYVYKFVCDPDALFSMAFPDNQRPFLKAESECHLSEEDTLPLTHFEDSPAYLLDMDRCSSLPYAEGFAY
For experiment [12], the target named is HSF1 (Homo sapiens, UniProt Q00613 1-529). To be noted: protein: recombinant; tags: N-terminal GST; chain copies: 3; dsDNA, one strand shown. In outline:
as §1

The target of experiment [13] is ELF4 (Homo sapiens, UniProt Q99607 1-663). As to conditions: protein: recombinant; tags: N-terminal GST; dsDNA, one strand shown. In outline: as §1
ELF4, sequence (Q99607 whole entry): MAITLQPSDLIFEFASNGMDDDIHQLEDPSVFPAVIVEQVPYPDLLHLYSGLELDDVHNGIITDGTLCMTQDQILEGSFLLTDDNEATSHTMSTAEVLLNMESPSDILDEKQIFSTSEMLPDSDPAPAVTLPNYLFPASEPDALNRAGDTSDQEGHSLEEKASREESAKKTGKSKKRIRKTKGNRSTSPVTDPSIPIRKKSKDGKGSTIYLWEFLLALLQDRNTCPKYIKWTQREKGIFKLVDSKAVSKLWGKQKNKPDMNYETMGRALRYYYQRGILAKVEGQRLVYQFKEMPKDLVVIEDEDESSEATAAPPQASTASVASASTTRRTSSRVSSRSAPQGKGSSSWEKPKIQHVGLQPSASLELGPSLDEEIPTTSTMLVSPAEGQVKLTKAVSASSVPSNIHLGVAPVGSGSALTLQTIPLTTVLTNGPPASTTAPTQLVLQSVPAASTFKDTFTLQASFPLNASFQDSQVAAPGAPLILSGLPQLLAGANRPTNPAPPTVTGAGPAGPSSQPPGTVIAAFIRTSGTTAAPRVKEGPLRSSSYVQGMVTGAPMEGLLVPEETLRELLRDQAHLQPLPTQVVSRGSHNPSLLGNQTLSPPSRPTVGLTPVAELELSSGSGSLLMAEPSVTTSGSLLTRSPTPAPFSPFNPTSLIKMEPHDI
Experiment [14] concerns the target T8, ELK4 (Homo sapiens, UniProt P28324-2 1-405).
T8 sequence: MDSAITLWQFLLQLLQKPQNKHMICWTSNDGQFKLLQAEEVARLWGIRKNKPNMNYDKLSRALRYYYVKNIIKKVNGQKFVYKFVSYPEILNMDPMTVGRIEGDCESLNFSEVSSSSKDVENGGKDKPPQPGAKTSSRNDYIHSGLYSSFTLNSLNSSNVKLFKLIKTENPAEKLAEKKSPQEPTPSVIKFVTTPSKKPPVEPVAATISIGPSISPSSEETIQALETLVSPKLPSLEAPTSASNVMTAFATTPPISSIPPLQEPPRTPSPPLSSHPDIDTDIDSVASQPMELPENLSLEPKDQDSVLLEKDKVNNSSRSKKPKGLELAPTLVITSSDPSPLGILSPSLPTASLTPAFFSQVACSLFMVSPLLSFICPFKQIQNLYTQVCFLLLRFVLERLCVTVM
To be noted: protein: recombinant; tags: N-terminal GST; dsDNA, one strand shown. In outline:
as §1

In experiment [15] the target is T9, ETV2 (Homo sapiens, UniProt O00321 1-342).
T9 sequence: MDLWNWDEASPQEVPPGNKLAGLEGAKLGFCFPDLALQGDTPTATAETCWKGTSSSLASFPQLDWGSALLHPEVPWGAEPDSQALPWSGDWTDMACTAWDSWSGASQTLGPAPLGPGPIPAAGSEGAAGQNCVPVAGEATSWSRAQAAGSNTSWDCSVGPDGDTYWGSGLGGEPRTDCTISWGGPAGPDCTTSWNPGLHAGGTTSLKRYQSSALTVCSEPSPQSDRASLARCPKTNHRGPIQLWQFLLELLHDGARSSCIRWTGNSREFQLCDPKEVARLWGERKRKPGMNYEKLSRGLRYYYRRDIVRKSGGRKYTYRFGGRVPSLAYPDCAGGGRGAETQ
As to conditions: protein: recombinant; tags: N-terminal GST; dsDNA, one strand shown. In outline: as §1

In experiment [16] the target is T10, ELF3 (Homo sapiens, UniProt P78545 1-371).
T10 sequence: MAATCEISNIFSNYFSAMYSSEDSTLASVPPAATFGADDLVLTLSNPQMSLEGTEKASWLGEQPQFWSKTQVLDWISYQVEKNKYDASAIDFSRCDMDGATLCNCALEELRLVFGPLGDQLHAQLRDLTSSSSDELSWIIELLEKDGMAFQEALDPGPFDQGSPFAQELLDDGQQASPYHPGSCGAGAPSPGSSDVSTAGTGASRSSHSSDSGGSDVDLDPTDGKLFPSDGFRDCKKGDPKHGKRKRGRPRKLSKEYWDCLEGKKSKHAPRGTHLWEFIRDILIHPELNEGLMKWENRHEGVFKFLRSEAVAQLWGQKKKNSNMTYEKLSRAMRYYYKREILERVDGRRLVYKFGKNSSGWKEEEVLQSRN
As to conditions: protein: recombinant; tags: N-terminal GST; dsDNA, one strand shown. In outline:
as §1

Experiment [17] deals with CRX (Homo sapiens, UniProt O43186 1-299). To be noted: protein: recombinant; tags: N-terminal GST; dsDNA, one strand shown. In outline: as §1
CRX, sequence (O43186 whole entry): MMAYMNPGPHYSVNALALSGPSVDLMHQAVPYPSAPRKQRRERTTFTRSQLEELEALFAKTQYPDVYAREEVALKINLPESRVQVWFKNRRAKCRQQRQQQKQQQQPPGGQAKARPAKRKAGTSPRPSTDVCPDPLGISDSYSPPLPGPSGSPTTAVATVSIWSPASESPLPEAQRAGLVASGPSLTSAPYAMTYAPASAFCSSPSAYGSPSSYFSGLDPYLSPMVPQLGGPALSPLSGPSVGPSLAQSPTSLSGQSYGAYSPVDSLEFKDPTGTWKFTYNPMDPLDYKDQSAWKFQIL
The target in experiment [18] is ETV1 (Homo sapiens, UniProt P50549 1-477). As to conditions: protein: recombinant; tags: N-terminal GST; dsDNA, one strand shown. In outline:
as §1

ETV1, sequence (P50549 whole entry): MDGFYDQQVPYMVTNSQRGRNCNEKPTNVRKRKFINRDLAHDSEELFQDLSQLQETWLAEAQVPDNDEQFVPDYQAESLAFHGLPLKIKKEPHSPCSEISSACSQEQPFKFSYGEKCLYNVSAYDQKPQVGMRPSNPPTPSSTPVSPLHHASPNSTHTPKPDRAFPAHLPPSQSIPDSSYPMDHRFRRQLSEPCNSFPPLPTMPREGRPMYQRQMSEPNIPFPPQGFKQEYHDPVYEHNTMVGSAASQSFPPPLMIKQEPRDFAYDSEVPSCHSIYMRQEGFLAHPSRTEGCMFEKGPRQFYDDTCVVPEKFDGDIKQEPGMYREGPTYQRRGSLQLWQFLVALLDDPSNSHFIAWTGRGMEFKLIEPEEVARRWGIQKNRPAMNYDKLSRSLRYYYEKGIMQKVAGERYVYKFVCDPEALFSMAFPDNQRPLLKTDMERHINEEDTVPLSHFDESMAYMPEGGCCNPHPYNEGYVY
HSF1, sequence (Q00613 whole entry): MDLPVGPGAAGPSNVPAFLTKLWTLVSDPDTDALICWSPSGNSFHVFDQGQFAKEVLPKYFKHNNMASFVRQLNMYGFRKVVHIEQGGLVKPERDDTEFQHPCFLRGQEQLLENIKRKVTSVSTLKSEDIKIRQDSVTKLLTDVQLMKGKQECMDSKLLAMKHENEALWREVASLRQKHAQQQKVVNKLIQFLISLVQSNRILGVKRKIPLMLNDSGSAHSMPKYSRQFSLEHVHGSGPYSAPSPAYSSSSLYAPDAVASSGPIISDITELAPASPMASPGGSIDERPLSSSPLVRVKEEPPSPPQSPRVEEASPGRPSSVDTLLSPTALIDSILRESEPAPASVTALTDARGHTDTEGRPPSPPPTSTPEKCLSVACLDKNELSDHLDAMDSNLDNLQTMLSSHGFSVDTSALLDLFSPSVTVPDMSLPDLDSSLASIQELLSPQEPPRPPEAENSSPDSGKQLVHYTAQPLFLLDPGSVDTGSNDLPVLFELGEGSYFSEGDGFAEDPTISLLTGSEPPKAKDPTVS

Consider TGCAAA, for which the binding signal is 1.13 fold enrichment (6-mer frequency, TF over GST control) in [1]; 1.11 fold enrichment (6-mer frequency, TF over GST control) in experiment [2]; 1.07 fold enrichment (6-mer frequency, TF over GST control) in experiment [3]; 1.14 fold enrichment (6-mer frequency, TF over GST control) in experiment [4]; 1.19 fold enrichment (6-mer frequency, TF over GST control) in experiment [5]; 1.16 fold enrichment (6-mer frequency, TF over GST control) in experiment [6]. Also, the binding signal in experiment [7] is 1.14 fold enrichment (6-mer frequency, TF over GST control); in [8], 1.12 fold enrichment (6-mer frequency, TF over GST control); in [9] it was 1.14 fold enrichment (6-mer frequency, TF over GST control); in [10], 1.12 fold enrichment (6-mer frequency, TF over GST control); in [11] it was 1.09 fold enrichment (6-mer frequency, TF over GST control); in [12] it was 1.06 fold enrichment (6-mer frequency, TF over GST control). Moreover, the binding signal was 1.13 fold enrichment (6-mer frequency, TF over GST control) in experiment [13]; 1.14 fold enrichment (6-mer frequency, TF over GST control) in experiment [14]; 1.08 fold enrichment (6-mer frequency, TF over GST control) in [15]; 1.2 fold enrichment (6-mer frequency, TF over GST control) in experiment [16]; 1.01 fold enrichment (6-mer frequency, TF over GST control) in experiment [17]; 1.14 fold enrichment (6-mer frequency, TF over GST control) in [18].
